Holding throughout (assay): DAPPL (digital affinity profiling via proximity ligation, sequencing); 10 mM Tris-HCl pH 7.5, 50 mM NaCl, 1 mM DTT, 4% glycerol, room temperature, 30 min; GST-TFs on glutathione beads, 16-mer random dsDNA library, 0.1% formaldehyde crosslink after washing; high values mean tight binding
What all share (settings): protein: recombinant; tags: N-terminal GST; dsDNA, one strand shown

Test [1] concerns the target T1, ELK1 (Homo sapiens, UniProt P19419 1-428).
T1 sequence: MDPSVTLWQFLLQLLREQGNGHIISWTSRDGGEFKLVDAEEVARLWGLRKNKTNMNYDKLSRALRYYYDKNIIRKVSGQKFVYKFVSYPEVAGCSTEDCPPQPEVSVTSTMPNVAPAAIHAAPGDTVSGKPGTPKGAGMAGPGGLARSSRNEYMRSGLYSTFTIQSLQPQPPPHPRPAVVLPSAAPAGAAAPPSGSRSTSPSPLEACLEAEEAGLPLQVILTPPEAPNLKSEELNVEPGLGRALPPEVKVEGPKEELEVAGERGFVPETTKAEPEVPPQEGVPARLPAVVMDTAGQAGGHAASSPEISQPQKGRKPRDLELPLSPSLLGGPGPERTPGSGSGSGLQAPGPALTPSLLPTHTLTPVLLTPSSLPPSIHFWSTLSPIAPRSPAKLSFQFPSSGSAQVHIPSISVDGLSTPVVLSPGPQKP
The gist of the method: (§1)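 A tag-only sample was pooled with DNA-barcoded human transcription factors that had been expressed in yeast as GST fusions and captured on glutathione beads. The pools were incubated for 30 min at room temperature with 200 nmole of a random double-stranded 16-mer DNA library in Tris/NaCl/DTT/glycerol buffer, then washed, crosslinked with 0.1% formaldehyde, proximity-ligated (BsaI/T4 ligase, 1 h, 37 °C), PCR-amplified and sequenced on an Illumina NextSeq500. Binding signal is each hexamer's read frequency for a factor divided by its frequency for the tag-only sample.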

Test [2] addresses T2, GABPA (Homo sapiens, UniProt Q06546 1-454).
T2 sequence: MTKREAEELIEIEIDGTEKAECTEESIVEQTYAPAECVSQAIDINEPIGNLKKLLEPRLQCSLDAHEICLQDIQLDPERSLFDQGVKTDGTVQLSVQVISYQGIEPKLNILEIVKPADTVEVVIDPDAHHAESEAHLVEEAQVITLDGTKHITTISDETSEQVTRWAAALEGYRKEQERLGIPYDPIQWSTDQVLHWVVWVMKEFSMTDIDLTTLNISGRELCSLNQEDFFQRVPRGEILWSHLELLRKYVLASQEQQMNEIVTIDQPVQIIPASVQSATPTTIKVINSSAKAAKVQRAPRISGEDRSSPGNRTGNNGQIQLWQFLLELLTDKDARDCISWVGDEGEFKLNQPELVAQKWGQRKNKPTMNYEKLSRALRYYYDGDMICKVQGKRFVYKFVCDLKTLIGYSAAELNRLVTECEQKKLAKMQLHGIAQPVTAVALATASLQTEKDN
The procedure, abridged:
as §1

Test [3] deals with T3, ERG (Homo sapiens, UniProt P11308 1-479).
T3 sequence: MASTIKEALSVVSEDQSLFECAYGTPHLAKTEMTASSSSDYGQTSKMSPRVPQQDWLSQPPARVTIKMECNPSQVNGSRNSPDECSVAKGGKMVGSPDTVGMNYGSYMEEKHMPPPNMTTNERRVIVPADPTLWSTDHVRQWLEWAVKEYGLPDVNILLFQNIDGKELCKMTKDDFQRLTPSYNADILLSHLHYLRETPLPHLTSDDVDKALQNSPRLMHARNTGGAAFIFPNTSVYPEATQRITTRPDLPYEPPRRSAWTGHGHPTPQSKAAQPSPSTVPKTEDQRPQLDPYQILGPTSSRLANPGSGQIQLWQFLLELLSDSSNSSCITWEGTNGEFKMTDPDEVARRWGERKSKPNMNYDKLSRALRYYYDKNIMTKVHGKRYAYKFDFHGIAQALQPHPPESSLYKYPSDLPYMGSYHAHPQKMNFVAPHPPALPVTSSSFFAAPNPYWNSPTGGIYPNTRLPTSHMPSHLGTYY
The gist of the method:
as §1

Test [4] addresses ELF1 (Homo sapiens, UniProt P32519 1-619). The gist of the method: as §1
Test [5] concerns the target T4, EHF (Homo sapiens, UniProt Q9NZC4 1-300).
T4 sequence: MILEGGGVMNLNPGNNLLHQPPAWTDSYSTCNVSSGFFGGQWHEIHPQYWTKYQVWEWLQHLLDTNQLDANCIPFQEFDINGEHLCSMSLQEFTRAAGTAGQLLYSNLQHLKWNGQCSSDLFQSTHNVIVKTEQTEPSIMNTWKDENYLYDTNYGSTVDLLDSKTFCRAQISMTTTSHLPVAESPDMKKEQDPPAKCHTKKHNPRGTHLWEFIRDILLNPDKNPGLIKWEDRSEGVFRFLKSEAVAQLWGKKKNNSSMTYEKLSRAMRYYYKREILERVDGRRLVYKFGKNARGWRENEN
The procedure, abridged:
as §1

Test [6] concerns the target SPIB (Homo sapiens, UniProt Q01892 1-262). The gist of the method:
as §1

Test [7] deals with ETV5 (Homo sapiens, UniProt P41161 1-510). The procedure, abridged: as §1
For test [8], the target named is T5, SPIC (Homo sapiens, UniProt Q8N5J4 1-248).
T5 sequence: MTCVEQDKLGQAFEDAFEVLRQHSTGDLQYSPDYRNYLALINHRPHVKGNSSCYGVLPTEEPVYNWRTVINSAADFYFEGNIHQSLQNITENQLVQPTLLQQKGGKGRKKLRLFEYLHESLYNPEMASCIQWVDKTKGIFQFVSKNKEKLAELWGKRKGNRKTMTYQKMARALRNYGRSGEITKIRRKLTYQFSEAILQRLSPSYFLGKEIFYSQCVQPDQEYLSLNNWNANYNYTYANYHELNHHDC
The gist of the method: as §1

In test [9] the target is ELF4 (Homo sapiens, UniProt Q99607 1-663). The procedure, abridged: as §1
Test [10] addresses T6, ELK4 (Homo sapiens, UniProt P28324-2 1-405).
T6 sequence: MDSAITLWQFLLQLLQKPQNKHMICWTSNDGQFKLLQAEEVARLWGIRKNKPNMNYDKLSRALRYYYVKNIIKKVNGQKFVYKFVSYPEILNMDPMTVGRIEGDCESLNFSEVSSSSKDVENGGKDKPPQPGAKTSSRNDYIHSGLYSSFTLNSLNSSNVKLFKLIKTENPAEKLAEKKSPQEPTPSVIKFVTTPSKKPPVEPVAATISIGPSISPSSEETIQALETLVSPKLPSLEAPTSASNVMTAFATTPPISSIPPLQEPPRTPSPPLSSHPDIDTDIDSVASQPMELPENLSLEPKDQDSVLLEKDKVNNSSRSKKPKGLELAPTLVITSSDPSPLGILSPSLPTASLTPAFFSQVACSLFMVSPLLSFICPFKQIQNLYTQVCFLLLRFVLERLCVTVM
The procedure, abridged:
as §1

Test [11] has as its target T7, ELF3 (Homo sapiens, UniProt P78545 1-371).
T7 sequence: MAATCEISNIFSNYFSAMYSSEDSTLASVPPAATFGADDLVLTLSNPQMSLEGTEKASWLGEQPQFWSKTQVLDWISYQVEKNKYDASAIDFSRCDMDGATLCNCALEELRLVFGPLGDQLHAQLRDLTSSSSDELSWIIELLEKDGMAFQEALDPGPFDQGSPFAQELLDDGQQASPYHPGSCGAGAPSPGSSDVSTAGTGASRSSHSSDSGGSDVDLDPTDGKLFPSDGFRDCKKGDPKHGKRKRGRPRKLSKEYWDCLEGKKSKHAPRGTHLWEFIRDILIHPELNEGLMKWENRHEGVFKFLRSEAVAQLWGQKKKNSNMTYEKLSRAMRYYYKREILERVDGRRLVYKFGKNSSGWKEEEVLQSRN
The procedure, abridged: as §1

Test [12] concerns the target T8, ETV3L (Homo sapiens, UniProt Q6ZN32 1-361).
T8 sequence: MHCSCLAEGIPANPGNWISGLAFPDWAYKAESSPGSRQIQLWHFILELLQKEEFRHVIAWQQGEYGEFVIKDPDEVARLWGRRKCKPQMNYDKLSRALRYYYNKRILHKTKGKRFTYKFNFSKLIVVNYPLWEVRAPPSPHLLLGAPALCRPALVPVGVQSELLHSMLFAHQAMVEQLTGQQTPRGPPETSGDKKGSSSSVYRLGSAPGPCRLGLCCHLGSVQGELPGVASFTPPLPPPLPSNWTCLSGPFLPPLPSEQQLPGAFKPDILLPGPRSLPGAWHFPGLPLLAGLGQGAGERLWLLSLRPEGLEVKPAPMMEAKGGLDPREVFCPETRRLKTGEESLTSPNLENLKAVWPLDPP
The procedure, abridged:
as §1

Test [13] deals with T9, SPDEF (Homo sapiens, UniProt O95238 1-335).
T9 sequence: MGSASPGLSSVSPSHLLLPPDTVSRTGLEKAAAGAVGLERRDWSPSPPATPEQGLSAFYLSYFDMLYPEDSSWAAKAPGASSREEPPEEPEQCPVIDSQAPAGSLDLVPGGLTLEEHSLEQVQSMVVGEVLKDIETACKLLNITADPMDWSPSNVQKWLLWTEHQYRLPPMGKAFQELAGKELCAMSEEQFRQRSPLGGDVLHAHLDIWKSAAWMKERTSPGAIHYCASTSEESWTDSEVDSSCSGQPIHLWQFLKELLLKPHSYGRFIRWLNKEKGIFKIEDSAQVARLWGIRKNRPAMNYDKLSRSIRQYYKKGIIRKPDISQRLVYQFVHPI
The gist of the method: as §1

Test [14] has as its target T10, ETV7 (Homo sapiens, UniProt Q9Y603 1-341).
T10 sequence: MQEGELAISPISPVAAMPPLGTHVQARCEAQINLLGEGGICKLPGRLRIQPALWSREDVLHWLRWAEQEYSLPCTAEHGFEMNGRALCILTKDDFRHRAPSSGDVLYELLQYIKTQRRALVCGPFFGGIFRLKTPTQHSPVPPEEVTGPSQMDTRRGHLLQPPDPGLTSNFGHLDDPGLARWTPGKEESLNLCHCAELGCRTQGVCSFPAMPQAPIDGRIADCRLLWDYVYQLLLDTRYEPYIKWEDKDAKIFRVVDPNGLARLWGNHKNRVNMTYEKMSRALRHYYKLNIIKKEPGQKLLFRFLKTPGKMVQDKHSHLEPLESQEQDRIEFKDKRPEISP
The gist of the method:
as §1

Test [15] concerns the target ETV6 (Homo sapiens, UniProt P41212 1-452). The procedure, abridged:
as §1

ETV5, sequence (P41161 whole entry): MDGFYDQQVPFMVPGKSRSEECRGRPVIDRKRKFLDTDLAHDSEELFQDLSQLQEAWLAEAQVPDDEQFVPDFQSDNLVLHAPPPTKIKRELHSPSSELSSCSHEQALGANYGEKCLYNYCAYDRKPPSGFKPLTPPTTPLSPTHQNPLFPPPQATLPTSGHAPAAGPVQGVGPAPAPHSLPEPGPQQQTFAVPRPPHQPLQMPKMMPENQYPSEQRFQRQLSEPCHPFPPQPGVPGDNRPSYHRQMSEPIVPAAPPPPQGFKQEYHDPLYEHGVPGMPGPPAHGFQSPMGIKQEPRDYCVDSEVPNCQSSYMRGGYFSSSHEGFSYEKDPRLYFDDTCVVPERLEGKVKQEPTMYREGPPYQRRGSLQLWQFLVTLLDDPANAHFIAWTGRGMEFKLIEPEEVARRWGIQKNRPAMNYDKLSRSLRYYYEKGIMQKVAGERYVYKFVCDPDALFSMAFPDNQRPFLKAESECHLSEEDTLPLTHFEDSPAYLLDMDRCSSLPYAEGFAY
ETV6, sequence (P41212 whole entry): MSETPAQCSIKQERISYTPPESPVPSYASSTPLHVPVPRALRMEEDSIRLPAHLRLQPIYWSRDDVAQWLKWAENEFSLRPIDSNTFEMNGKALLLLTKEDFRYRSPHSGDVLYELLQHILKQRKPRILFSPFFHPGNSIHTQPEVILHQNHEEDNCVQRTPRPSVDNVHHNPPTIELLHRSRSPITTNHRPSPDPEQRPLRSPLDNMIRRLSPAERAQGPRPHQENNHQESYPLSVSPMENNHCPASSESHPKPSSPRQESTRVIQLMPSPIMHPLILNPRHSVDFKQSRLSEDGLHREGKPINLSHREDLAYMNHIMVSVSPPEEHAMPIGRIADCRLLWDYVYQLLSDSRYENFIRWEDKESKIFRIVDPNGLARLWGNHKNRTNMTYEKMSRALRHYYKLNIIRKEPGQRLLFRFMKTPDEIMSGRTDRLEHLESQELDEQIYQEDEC
SPIB, sequence (Q01892 whole entry): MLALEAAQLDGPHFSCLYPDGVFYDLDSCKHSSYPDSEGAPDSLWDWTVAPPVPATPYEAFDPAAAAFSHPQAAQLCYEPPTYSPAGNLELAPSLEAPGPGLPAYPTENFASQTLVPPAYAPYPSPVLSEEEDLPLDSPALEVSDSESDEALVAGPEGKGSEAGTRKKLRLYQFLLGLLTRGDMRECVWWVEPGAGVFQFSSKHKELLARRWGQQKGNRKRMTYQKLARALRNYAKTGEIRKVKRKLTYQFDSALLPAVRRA
ELF1, sequence (P32519 whole entry): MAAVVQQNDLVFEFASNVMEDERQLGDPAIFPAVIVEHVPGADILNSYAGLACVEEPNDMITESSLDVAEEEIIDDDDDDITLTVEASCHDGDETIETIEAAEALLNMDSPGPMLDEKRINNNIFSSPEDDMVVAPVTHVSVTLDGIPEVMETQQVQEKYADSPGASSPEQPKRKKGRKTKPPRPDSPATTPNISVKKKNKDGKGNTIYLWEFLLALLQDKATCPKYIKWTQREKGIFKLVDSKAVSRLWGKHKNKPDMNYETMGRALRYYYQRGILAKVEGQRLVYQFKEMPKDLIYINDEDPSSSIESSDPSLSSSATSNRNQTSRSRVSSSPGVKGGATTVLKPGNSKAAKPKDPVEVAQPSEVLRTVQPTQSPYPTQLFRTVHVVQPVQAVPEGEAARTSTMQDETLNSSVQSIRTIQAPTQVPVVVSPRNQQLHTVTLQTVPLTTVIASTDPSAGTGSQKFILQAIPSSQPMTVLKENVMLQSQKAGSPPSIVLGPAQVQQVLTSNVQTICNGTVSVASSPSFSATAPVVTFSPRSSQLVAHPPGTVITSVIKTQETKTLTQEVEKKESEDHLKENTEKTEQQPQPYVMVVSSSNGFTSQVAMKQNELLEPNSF
ELF4, sequence (Q99607 whole entry): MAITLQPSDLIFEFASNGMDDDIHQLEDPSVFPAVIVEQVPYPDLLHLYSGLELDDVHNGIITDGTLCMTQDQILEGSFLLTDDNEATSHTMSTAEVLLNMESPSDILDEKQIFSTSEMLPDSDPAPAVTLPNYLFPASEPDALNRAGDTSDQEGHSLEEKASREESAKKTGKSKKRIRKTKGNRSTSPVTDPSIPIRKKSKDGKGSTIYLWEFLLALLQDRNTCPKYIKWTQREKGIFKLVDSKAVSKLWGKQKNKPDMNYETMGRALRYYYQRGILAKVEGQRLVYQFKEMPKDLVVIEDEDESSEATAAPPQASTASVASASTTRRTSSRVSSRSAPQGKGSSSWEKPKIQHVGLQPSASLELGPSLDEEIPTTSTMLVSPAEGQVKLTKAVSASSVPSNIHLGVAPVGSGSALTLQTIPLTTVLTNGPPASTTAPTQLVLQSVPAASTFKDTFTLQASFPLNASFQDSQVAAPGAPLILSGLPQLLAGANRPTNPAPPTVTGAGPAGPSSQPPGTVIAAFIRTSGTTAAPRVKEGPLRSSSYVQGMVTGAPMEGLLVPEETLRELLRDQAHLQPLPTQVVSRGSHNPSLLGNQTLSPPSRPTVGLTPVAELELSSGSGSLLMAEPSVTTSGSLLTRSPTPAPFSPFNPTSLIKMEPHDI

For GTACGA, the binding signal in [1] is 1.03 fold enrichment (6-mer frequency, TF over GST control); in [2] it was 1.14 fold enrichment (6-mer frequency, TF over GST control); in test [3], 1.04 fold enrichment (6-mer frequency, TF over GST control); in test [4] it was 1.08 fold enrichment (6-mer frequency, TF over GST control); in test [5], 1.04 fold enrichment (6-mer frequency, TF over GST control); in [6], 1.05 fold enrichment (6-mer frequency, TF over GST control). Moreover, the binding signal in test [7] was 1.02 fold enrichment (6-mer frequency, TF over GST control); in test [8] it was 1.02 fold enrichment (6-mer frequency, TF over GST control); in test [9], 1.11 fold enrichment (6-mer frequency, TF over GST control); in [10], 1.04 fold enrichment (6-mer frequency, TF over GST control); in test [11] it was 1.11 fold enrichment (6-mer frequency, TF over GST control); in test [12], 1.09 fold enrichment (6-mer frequency, TF over GST control). Further, the binding signal in test [13] was 1.02 fold enrichment (6-mer frequency, TF over GST control); in [14] it was 1.16 fold enrichment (6-mer frequency, TF over GST control); in test [15], 1.05 fold enrichment (6-mer frequency, TF over GST control).

The values are drawn from paper PMC7862700, “An all-to-all approach to the identification of sequence-specific readers for epigenetic DNA modifications on cytosine”.
